Measurements published in PubChem BioAssay (NCI).
The panel holds about 83,000 compounds, 20% with a hit somewhere; the sample as a whole holds those more often.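 Values shown are percent growth following 48 h exposure of cells in 96-well plates to a single concentration of compound; below 10 was considered active.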 Values without a mark were called inactive. Active and inactive are the calls of the source.

Tests used:
Assay in all cases: NCI-60 one-dose screen, 48 h (100 = growth as untreated, 0 = no growth, -100 = all killed)
Conditions in all cases: 10 µM
[1] = tested on: NCI-H23 lung
[2] = tested on: NCI-H226 lung
[3] = tested on: NCI-H322M lung
[4] = tested on: HOP-62 NSCLC
[5] = tested on: NCI-H460 lung
[6] = tested on: HOP-92 NSCLC
[7] = tested on: NCI-H522 lung
[8] = tested on: A549/ATCC NSCLC
[9] = tested on: 786-0 renal
[10] = tested on: COLO 205 colon
[11] = tested on: DU-145 prostate
[12] = tested on: MALME-3M melanoma
[13] = tested on: MDA-MB-231 breast
[14] = tested on: RXF 393 renal
[15] = tested on: SF-268 CNS
[16] = tested on: SF-295 CNS
[17] = tested on: SF-539 CNS
[18] = tested on: UACC-257 melanoma
[19] = tested on: M14 melanoma
[20] = tested on: K-562 leukemia

| SMILES | growth [1] | growth [2] | growth [3] | growth [4] | growth [5] | growth [6] | growth [7] | growth [8] | growth [9] | growth [10] | growth [11] | growth [12] | growth [13] | growth [14] | growth [15] | growth [16] | growth [17] | growth [18] | growth [19] | growth [20] |
| --- | --- | --- | --- | --- | --- | --- | --- | --- | --- | --- | --- | --- | --- | --- | --- | --- | --- | --- | --- | --- |
| CN1CCN(c2ccc(Nc3nc(NCCCNC(=O)c4ccc(Cl)cc4)c4sccc4n3)cc2)CC1 | 81.9% | 79.3% | 91.3% | 91.9% | 88.9% | 34.1% | 103% | 87.8% | -4.27% (active) | 92.5% | 84.2% | 72.6% | 61.1% | 37.6% | 77% | 98% | 18.7% | 71.9% | 68.6% |  |
| C=C(C)[C@@H]1CC[C@]2(C)[C@H](CC=C3[C@@H]4CC(C)(C)CC[C@]4(C(=O)N4CCOCC4)CC[C@]32C)[C@@]1(C)CCCN | -82.2% (active) | -80.5% (active) | -98.9% (active) | -90.6% (active) | -77.5% (active) | -77.1% (active) | -91.6% (active) | -84.1% (active) | -79.3% (active) | -92.8% (active) | -93.1% (active) | -93.8% (active) | -91.4% (active) | -90.9% (active) | -76% (active) | -87.4% (active) | -98.6% (active) | -92.4% (active) | -80% (active) |  |
| COc1cccc(-c2nn(-c3ccccc3)cc2-c2ccnc(NCCCNC(=O)Nc3ccc(F)cc3)c2)c1 | 17% | 16.4% | 43.7% | 7.43% (active) | 15.2% | -25% (active) | -3.16% (active) | 15.1% | -11.3% (active) | -0.929% (active) | 54.1% | -24.7% (active) | -1.32% (active) | 0.912% (active) | 26.1% | -40.5% (active) | -29.9% (active) | -11.9% (active) | -21% (active) |  |
| O=c1[nH][nH]c(Nc2ccccc2)c1N=Nc1ccc(F)cc1 | 102% | 84.4% | 83.5% | 119% | 101% | 71.2% | 75.1% | 84.8% | 91.3% | 107% | 102% | 116% | 86.6% | 83.1% | 81.5% | 111% | 92.8% | 127% | 107% |  |
| Cc1cc2c(c(O)c1Br)-c1ncoc1C(=O)[C@]1(C)CC[C@H](C(C)C)[C@H]21 | 36.8% | 38.5% | 65.7% | 38% |  | 35.4% | -20.6% (active) | 16.5% | 66.5% | -15.9% (active) | 54% | 31% | 48.9% | 60.6% | 49.4% | 22.9% | 14.3% | 15.1% | 18.9% |  |
| CCOC(=O)CNC(=O)CN(Cc1ccccc1)C(=O)[C@@]1(C)CCC[C@]2(C)[C@H]3CC4C(C(C)C)=C[C@]3(CC[C@H]21)[C@@H]1C(=O)CCC(=O)[C@H]41 | 48.9% | 49.3% | 86.5% | 92.3% |  | 80.5% | 36.7% | 65% | 78.1% | 79.4% | 92.6% | 83% | 64.8% |  | 64.7% | 54.4% | 77.2% | 70.2% | 72.2% | 25.3% |
| C=C1CC[C@H](C(=C)C)[C@H]2C=C(C)C(=O)C3=C(C(=O)[C@@](C)(O)C3)[C@H]12 | -63.9% (active) | -57.8% (active) | -96.9% (active) | -72.7% (active) | -45.6% (active) | -90.8% (active) |  | -50.4% (active) | 2.21% (active) | -88.7% (active) | -45.4% (active) | -79.1% (active) | -70.1% (active) | -82.7% (active) | -50.1% (active) | -86.4% (active) | -98.4% (active) | -97.3% (active) | -30.3% (active) |  |
| O=C(N=Nc1c(O)[nH]c2ccc(Br)cc12)c1ccc2nc(-c3ccccc3)[nH]c2c1 | -66.1% (active) | -47.9% (active) | -62.9% (active) | -61.9% (active) |  | -78.8% (active) |  | -24.6% (active) | -92.9% (active) | -67.5% (active) | -60.5% (active) | -99.2% (active) | -97.5% (active) | -79.7% (active) | -53.3% (active) | -81.9% (active) | -97.9% (active) | -19.9% (active) | -85.9% (active) | 1.09% (active) |
